High-throughput results: PubChem BioAssay, National Center for Advancing Translational Sciences (NCATS)
CtBP-E1A blk: qHTS Assay for Inhibitors of the CtBP/E1A Interaction; activity change, % (test concentration not listed); 340,000 compounds, 0.49% hits; AlphaScreen GST-E1A/His-CtBP binding, 1536-well; hits give low values; CtBP / adenovirus E1A interaction (AlphaScreen); AID 651724, 2012; in the data active = activity change below about -65%; inconclusive = mostly about -30% to -63%
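Protein mix (5X: 125 nM each GST-E1A, His-CtBP) was incubated with pinned compound 2 h at 37 deg C in dark, in 50 mM Tris pH 8.0 buffer with 300 mM NaCl. Glutathione donor and nickel acceptor beads followed; AlphaScreen signal read after 1 h.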
IL-1B inflam inh: qHTS for Inhibitors of Inflammasome Signaling: IL-1-beta AlphaLISA Primary Screen; THP-1 LPS/ATP IL-1B secretion, AlphaLISA, 16 h; hits give low values; activity change, % at 57.5 µM; 360,000 compounds, 4.7% hits; AID 743279, 2014; in the data active = activity change below about -50%; inconclusive = mostly about -30% to -49%
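Secreted IL-1B measured by AlphaLISA bead assay after 16 h compound exposure of THP-1 cells; compounds (final up to 57.5 uM) added 1 h before LPS (250 ng/mL) and ATP (1.25 mM) stimulation; lower signal means less secretion.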
Six1-Eya2 inh: qHTS Assay for Inhibitors of the Six1/Eya2 Interaction. 360,000 compounds, 0.56% hits. AlphaScreen GST-Six1/His-Eya2 binding, biochemical; hits give low values. activity change, % (concentration not given with the values); in the data active = activity change below about -65%; inconclusive = mostly about -30% to -63%
Target sequence (O00167 whole entry, looked up): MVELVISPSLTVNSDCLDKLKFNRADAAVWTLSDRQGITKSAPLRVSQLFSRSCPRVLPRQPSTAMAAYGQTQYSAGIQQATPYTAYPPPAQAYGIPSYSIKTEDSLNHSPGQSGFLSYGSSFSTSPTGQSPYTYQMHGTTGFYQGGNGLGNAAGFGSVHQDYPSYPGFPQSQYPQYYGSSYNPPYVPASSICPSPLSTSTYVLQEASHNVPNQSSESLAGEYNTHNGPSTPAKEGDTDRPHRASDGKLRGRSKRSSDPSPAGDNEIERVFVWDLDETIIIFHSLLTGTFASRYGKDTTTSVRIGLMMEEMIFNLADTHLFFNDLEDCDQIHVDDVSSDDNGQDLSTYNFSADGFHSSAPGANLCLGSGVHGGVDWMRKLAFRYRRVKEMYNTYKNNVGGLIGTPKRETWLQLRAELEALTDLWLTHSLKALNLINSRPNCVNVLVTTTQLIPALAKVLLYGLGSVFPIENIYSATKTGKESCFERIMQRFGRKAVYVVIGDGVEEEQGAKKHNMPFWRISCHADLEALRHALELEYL
Target sequence (Q15475 whole entry, looked up): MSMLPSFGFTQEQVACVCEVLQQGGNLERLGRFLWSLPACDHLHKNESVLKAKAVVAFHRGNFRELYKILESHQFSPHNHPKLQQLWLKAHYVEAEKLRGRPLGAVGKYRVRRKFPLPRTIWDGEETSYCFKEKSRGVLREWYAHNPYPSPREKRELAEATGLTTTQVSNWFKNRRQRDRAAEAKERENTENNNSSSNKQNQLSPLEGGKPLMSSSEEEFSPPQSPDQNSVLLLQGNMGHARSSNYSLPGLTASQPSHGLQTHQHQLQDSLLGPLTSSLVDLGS
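AlphaScreen with GST-Six1 and His-Eya2 (5X mix: 250 nM and 500 nM), glutathione donor and nickel acceptor beads; buffer 50 mM Tris pH 8.0, 300 mM NaCl, 1 mM TCEP; 1 h at 37 C in the dark.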
TDP1 block: qHTS Assay for Inhibitors of Tyrosyl-DNA Phosphodiesterase (TDP1); 350,000 compounds, 0.28% hits; Tyrosyl-DNA phosphodiesterase 1 (Homo sapiens), Q9NUW8; recombinant TDP1, AlphaScreen DNA substrate cleavage; Potency, µM (top dose mostly 130 µM), for the others: at the highest dose activity change, negative = inhibition, hits mostly inhibitors; note: potency is the fitted concentration of half-maximal effect; nearly all actives have a fitted effect of over 40% in size
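Recombinant human Tdp1 (E. coli-expressed, 1 nM final) preincubated with compounds 15 min at room temperature, then 5'-biotin/3'-phosphotyrosine-FITC DNA substrate (15 nM final) added for 5 min. AlphaScreen beads (10 ug/ml final) added 10 min; cleavage lowers signal.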
TDP1 cell CPT: qHTS for Inhibitors of human tyrosyl-DNA phosphodiesterase 1 (TDP1): qHTS in cells in presence of CPT; chicken DT40 Tdp1-/-;hTDP1 cells + 20 nM CPT, ATP luminescence, 48 h; 420,000 compounds, 12% hits; Potency, µM (top dose mostly 46.2 µM), for the others: top-dose activity change, negative = growth inhibition, usual class: inhibitors; note: potency is the fitted concentration of half-maximal effect; nearly all actives have a fitted effect of over 55% in size
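Chicken DT40 Tdp1-/- cells complemented with human TDP1, 400 cells/well, exposed to compounds plus 20 nM camptothecin for at least 48 h at 37 C; viability read as ATP content by CellTiter-Glo luminescence.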
TDP1 cell noCPT: qHTS for Inhibitors of human tyrosyl-DNA phosphodiesterase 1 (TDP1): qHTS in cells in absence of CPT; DT40 Tdp1-/- hTDP1 cells, no CPT, ATP luminescence, 48 h; Potency, µM (doses to about 46.2 µM), without a hit: at the top dose activity change, negative = growth inhibition, actives largely listed as inhibitors; 420,000 compounds, 15% hits; AID 686978, 2013; note: potency is the fitted concentration of half-maximal effect; nearly all actives have a fitted effect of over 55% in size
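Chicken DT40 Tdp1-/- cells stably complemented with human TDP1 were seeded at 400 cells/well with DMSO in place of 20 nM camptothecin. After compound pinning, cells grew at least 48 hr at 37 °C; viability read by CellTiter-Glo luminescence.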
Starred values were filed as active, the others as inactive; ? = inconclusive; / = no result shown; [ ] = remark or other dose. Most compounds without a hit are left out; they make up all but 18% or so of the library. Unless noted, calls come from the whole dose curve; as a rule, active = well fitted curve in the direction sought with a large enough effect; inconclusive = small, poorly fitted or top-dose-only effect, or another doubt; inactive = no such curve, though single readings can be large; an effect the other way counts as inactive or inconclusive. % is set by controls: 0 for no effect and ±100 for the full control effect.

SMILES	CtBP-E1A blk	IL-1B inflam inh	Six1-Eya2 inh	TDP1 block	TDP1 cell CPT	TDP1 cell noCPT
CCNC(=S)NNC(=S)NCc1ccccc1	7	-5	3	-1%	?	?
COc1ccc(C)cc1NC(=O)N1CCN(c2cc(-c3noc(C)n3)ccc2C)CC1	/	/	/	0%	?	23µM*
CCOc1ccc2[nH]c(=O)c(CN(CCN3CCOCC3)Cc3nnnn3C(C)(C)CC)cc2c1	-15	-5	-3	8%	?	-1%
COc1cc(C(C)=O)ccc1OCC(=O)Nc1ccc(Cl)c(S(=O)(=O)N2CCOCC2)c1	-13	0	-14	3%	23µM*	18µM*
COc1ccc(NC(=O)CSCC(=O)N2CCN(c3cccc(C(F)(F)F)c3)CC2)cc1	-2	0	-7	1%	?	15µM*
CCN(C(=O)c1c(C)oc2ncnc(N3CCCCC3)c12)c1cc(C)ccc1C	/	/	/	5%	?	18µM*
O=C(CN1C2CCCC1CC(NC(=O)C1CCCCC1)C2)Nc1ccccc1C(F)(F)F (configuration not stated)	5	?	-4	/	23µM*	15µM*
CN1C(=O)/C(=C2\SC(N)=NC2=O)c2ccccc21	0	-18	-4	1%	18µM*	26µM*
C=CC[C@H](CC(=O)NCCO)C(=O)NC[C@@H](OC(=O)[C@@H](CC=C)CC(=O)OC(C)(C)C)c1ccccc1	-5	13	8	1%	?	?
Cc1ccn2c(NC3CCCC3)c(-c3ccsc3)nc2c1	2	27	11	1%	?	-25%
CC(C)CNc1nc(N)c([N+](=O)[O-])c(N2CCCCCC2)n1	-17	-13	-14	/	?	16µM*
CC(C)OCC(O)CN1CCNCC1 (configuration not stated)	-5	-19	3	3%	0%	-20%
COCCCn1[nH]c2c3c(ccc2c1=O)C(=O)c1ccccc1C3=O	-23	-18	-28	5%	16µM*	16µM*
Cc1cccc(C(=O)Nc2sc3c(c2C(=O)Nc2ccccc2)CCC3)c1	/	/	/	0%[12.3 µM]	-27%	?
Cn1c(C(O)c2ccc3c(c2)OCO3)nc2ccccc21 (configuration not stated)	-2	13	-2	7%	16µM*	?
O=C(Cc1cccs1)N(Cc1cccs1)C1(C(=O)NC2CCCC2)CCCCC1	3	-24	2	6%	8.2µM*	6.5µM*
C1CNC(C23CC4CC(CC(C4)C2)C3)=N1	6	3	6	8%	0%	12%
COCCn1c(C)cc(C(=O)CSc2cc(C)c3ccccc3n2)c1C	17	-69*	-23	4%	?	?
Cc1c(NC(=O)C2CC(c3cccc(Br)c3)=NO2)c(=O)n(-c2ccccc2)n1C (configuration not stated)	/	-6	-3	-3%	-21%	-22%
CN(C)N=Nc1nc2c(c(=O)n(C)c(=O)n2C)n1CC1CO1 (configuration not stated)	1	13	5	0%	3.7µM*	15µM*
CC1(C(=O)NS(=O)(=O)Cc2cccc(Cl)c2)CCN1C(=O)C1(c2ccc(Cl)cc2)CC1 (configuration not stated)	-1	8	-12	/	?	?
COc1ccc(-c2cc(C(=O)N(C)Cc3cccc(OC)c3OC)c3ccccc3n2)cc1OC	-4	-10	-21	/	21µM*	15µM*
NC1=NC(=Nc2cccc(S(N)(=O)=O)c2)c2ccccc21	/	?	-3	5%	-18%	-15%
CCOC1=C2CN(S(=O)(=O)c3ccc(C)cc3)[C@@H](c3cccc4ccccc34)C[C@H]2[C@H]2C(=O)N(c3ccccc3)C(=O)[C@H]2C1	10	-6	4	/	2%	6%
C#CCNC(=O)C[C@@H]1C[C@@]2(C(=O)OC)CCCCC=C2N(CCc2ccc(OC)c(OC)c2)C1=O	2	18	-4	/	?	?
SMILES	CtBP-E1A blk	IL-1B inflam inh	Six1-Eya2 inh	TDP1 block	TDP1 cell CPT	TDP1 cell noCPT
Cc1ncoc1C(=O)NC1CC(C)(C)Cc2c1cnn2-c1ccc(F)cc1 (configuration not stated)	-2	12	-6	4%	-15%	-3%
CNc1cc(C)c(C#N)c2nc3ccccc3n12	?	-10	?	5%	-20%	-27%
CC1CC(C)(C)OC(C[N+]2(C)CCCCC2)O1 (configuration not stated)	-1	16	5	/	3%	-26%
Cc1cccc(NC(=O)c2ccc(Cn3cc(C(F)(F)F)ccc3=O)cc2)c1	5	-15	3	0%	3%	-21%
Cc1ccc(S(=O)(=O)NC(=O)C2(C)CCN2C(=O)C2(c3ccc(Cl)cc3)CC2)nc1 (configuration not stated)	3	21	5	/	-7%	0%
CCOC(=O)c1sc(-c2cccc(C(F)(F)F)c2)nc1O	/	-5	0	-3%	?	21µM*
CCOc1ccc(S(=O)(=O)N2CCN(Cc3ccccc3)CC2)c2cccnc12	-20	?	-16	3%	-27%	-21%
Cc1cc(-c2nc3cc(F)ccc3s2)ccc1N	-20	-76*	32	/	-17%	-6%
CC(C)NC(=O)Cn1c(SCC(=O)c2ccc(F)cc2)nc2ccccc21	8	-6	6	0%	-5%	-11%
COc1cc2c(cc1OC)CN(C(=O)CCNS(=O)(=O)c1ccc(Br)cc1)CC2	-1	2	-3	/	-13%	-30%
O=C(N(c1ccccn1)c1ccccn1)C12CC3CC(CC(C3)C1)C2	16	33	6	0%	0%	-2%
COc1ccc(Cl)cc1/C=C(\C#N)C(N)=O	-6	-7	2	3%	?	?
O=S(=O)(Nc1ccc(O)c2ccccc12)c1cccs1	-4	-99*	-9	/	2.1µM*	4.6µM*
